For 14 compounds, inhibition results are on record in PubChem BioAssay AID1210 (NMMLSC, 2008).

The target in the assay is Estrogen receptor beta (Homo sapiens) (UniProt Q92731). Kind of assay: ERbeta ligand binders by competition, primary screen, cell-based, Cos7 ERbeta-GFP, flow cytometry (AID 1210).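 Note: 0% = DMSO vehicle wells and 100% = complete loss of labeled estradiol signal.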 The note with it: fluorescent estrogen binding, stronger effect = higher value. A general note: A flow cytometer gives signals particle by particle.
The mark [1] stands for this setting: ligand binding inhibition, at 0.1 µM.

A word on the inhibition: it is the percentage by which the read-out fell short of the control.

Calls of active or inactive are those of the source.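 Rule for the calls: active = blocks over 70% of labeled estradiol binding at 10 µM, or over a set limit at 100 nM; inactive = the rest.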

Sequence of Estrogen receptor beta (Homo sapiens) (Q92731 whole entry, looked up): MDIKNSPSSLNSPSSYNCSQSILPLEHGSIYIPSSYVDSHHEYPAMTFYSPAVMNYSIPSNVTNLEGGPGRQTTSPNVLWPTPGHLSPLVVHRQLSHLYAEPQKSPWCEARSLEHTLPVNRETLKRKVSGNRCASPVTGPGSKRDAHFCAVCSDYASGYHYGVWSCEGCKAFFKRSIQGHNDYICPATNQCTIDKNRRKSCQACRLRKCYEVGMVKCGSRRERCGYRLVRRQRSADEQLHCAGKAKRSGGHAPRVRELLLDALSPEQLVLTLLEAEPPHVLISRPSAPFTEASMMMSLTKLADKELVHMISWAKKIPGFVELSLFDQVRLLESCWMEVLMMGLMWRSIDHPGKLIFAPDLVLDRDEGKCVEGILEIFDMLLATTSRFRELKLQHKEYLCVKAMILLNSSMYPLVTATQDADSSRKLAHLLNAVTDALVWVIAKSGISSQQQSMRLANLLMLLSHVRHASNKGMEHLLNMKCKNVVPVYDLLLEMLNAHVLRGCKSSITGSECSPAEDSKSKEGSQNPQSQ

For `COC(=O)c1[nH]c2ccc(C)cc2c1NC(=O)CN1CCCc2ccccc21`, the inhibition is, setting by setting: (at 10 µM) 56% (inactive); under setting [1], 26%.

As for `Cc1nc(-c2ccc(O)c(O)c2)cs1`, the inhibition by setting is: (at 10 µM) 31% (inactive); under setting [1], 4%.

With `COc1cc(C(Nc2ccccn2)c2ccc3ccc(C)nc3c2O)cc(OC)c1O` (stereo not drawn), the inhibition by setting is: (at 10 µM) 0% (inactive); under setting [1], 20%.

With `O=C(Nc1ccccc1N1CCOCC1)c1cc(-c2ccco2)nc2ccccc12`, the inhibition (at 10 µM) was 56% (inactive) and the inhibition under setting [1] was found to be 28%.

As to `COc1ccc(N=Cc2sc(O)c3ccccc23)cc1`, the inhibition was 47% (inactive) (at 10 µM) and 22% under setting [1].

In the case of `Oc1ccc(-c2nc3ccc4ccccc4c3c3c2CCC3)cc1O`, the inhibition runs as follows: (at 10 µM) 71% (active); under setting [1], 47%.

Turning to `COc1cc2c3c(c1)/C(=C1/SC(NC(C)=O)=NC1=O)C(=O)N3C(C)(C)C=C2C`, the inhibition was 37% (inactive) (at 10 µM) and 4% under setting [1].

Regarding `O=c1[nH]cnc2c1sc1nc3c(c(-c4ccc(Cl)cc4)c12)CCC3`, the inhibition is 51% (inactive) (at 10 µM) and 19% under setting [1].

Consider `Oc1ccc(-c2nccc(-c3cccs3)n2)cc1`, for which the inhibition reads like this: (at 10 µM) 28% (inactive); under setting [1], 14%.

On to `C1CCC(c2nn3c(-c4n[nH]c5c4CCC5)nnc3s2)CC1`, for which the inhibition is 61% (inactive) (at 10 µM) and 19% under setting [1].

With `COc1ccc(CCn2c(SCC(=O)Nc3cc(C)on3)nc3ccsc3c2=O)cc1OC`, the inhibition (at 10 µM) is 66% (inactive) and the inhibition under setting [1] amounted to 18%.

In the case of `O=C(CNc1ccccc1)N/N=C/c1cn(-c2ccccc2)nc1-c1ccccc1`, the inhibition reads like this: (at 10 µM) 53% (inactive); under setting [1], 48%.

Regarding `Cc1oc2c(C)c(O)ccc2c(=O)c1N1C(=O)c2ccccc2C1=O`, the inhibition (at 10 µM) is 16% (inactive) and the inhibition under setting [1] came out at 18%.

Regarding `COc1ccc(OC)c(N2C(=O)[C@@H]3C(c4ccccc4Cl)=NO[C@@H]3C2=O)c1`, the inhibition (at 10 µM) is 52% (inactive) and the inhibition under setting [1] was determined as 30%.
